# Screening data (PubChem BioAssay)
# HT1080NT lethal: kills 2HG-producing HT-1080-NT fibrosarcoma cells; HT-1080-NT fibrosarcoma viability, CellTiter-Glo ATP luminescence, 48 h; AID 686970; Potency, µM (series often up to 46.1 µM), for inactives: at the top dose activity, negative = less viability, actives largely listed as cytotoxic; 1.6% of 360,000 active;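 also: NT is the 2HG producing partner of a matched IDH1 knockdown line; 0% = DMSO-treated cells and -100% = media-only wells without cells; nearly all actives have a fitted effect of over 55% in size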
#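 Fibrosarcoma NT cells, 750 per well in 5% FBS RPMI, were exposed to compound for 48 hours. Viability: CellTiter-Glo luminescence.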
# TDP1 cell CPT: DT40-hTDP1 cell growth loss with CPT; 12% of 420,000 active; Potency, µM (top dose mostly 46.2 µM), for inactives: at the top dose activity change, negative = growth inhibition, usual class: inhibitors; chicken DT40 Tdp1-/-;hTDP1 cells + 20 nM CPT, ATP luminescence, 48 h; AID 686979; also: nearly all actives have a fitted effect of over 55% in size
#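 Chicken DT40 Tdp1-/- cells complemented with human TDP1, 400 cells/well, exposed to compounds plus 20 nM camptothecin for at least 48 h at 37 C; viability read as ATP content by CellTiter-Glo luminescence.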
# HT1080 IDH1KD tx: HT-1080 IDH1 knockdown cell toxicity (counter line); 2% of 360,000 active; HT-1080 IDH1 knockdown viability, ATP luminescence, 48 h; Potency, µM (titrated, usually from 46.1 µM), for the others: top-dose activity, negative = toxicity, usual class: cytotoxic; AID 686971;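 also: 0% = DMSO wells and -100% = cell-free medium wells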
#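 Knockdown cells (IDH1KD HT-1080) received compounds 2 h after plating at 750 cells/well and were kept 48 h at 37 °C in 5% FBS RPMI. A CellTiter-Glo luminescence read gave % activity for curve fitting.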
# TDP1 cell noCPT: qHTS for Inhibitors of human tyrosyl-DNA phosphodiesterase 1 (TDP1): qHTS in cells in absence of CPT. DT40 Tdp1-/- hTDP1 cells, no CPT, ATP luminescence, 48 h. Potency, µM (titrated, usually from 46.2 µM), for inactives: top-dose activity change, negative = growth inhibition, actives largely listed as inhibitors. 15% of 420,000 active; also: nearly all actives have a fitted effect of over 55% in size
#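 Chicken DT40 Tdp1-/- cells stably complemented with human TDP1 were seeded at 400 cells/well with DMSO in place of 20 nM camptothecin. After compound pinning, cells grew at least 48 hr at 37 °C; viability read by CellTiter-Glo luminescence.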
# KB-V1 MDR tox: kills drug-selected multidrug resistant KB-V1 cells | 3.4% of 400,000 active | Potency, µM (doses to about 46.1 µM), usual class: cytotoxic | KB-V1 MDR cells viability, CellTiter-Glo, 72 h; also: nearly all actives have a fitted effect of over 60% in size
#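 Luminescent ATP read-out (CellTiter-Glo, 10 min) measures survival of drug-selected KB-V1 MDR cells after 72 h, 37 degrees C compound exposure. Medium: phenol-red-free DMEM, 10% FBS. Values from fitted concentration-response curves.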
# KB-3-1 tox: KB-3-1 parental cell cytotoxicity; 1.4% of 400,000 active; AID 1347075; KB-3-1 viability, CellTiter-Glo ATP luminescence, 72 h; Potency, µM (doses to about 46.1 µM), hits mostly cytotoxic; also: nearly all actives have a fitted effect of over 60% in size
#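 Cytotoxicity measured as CellTiter-Glo luminescence after 72 h at 37 C. Compound titrations were pinned onto drug-naive KB-3-1 parental adenocarcinoma cells grown in DMEM with 10% FBS, and normalized data fitted to concentration-response curves.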
# The depositor's hits bear a star; i = inactive; ? = inconclusive; / = no result given. Most compounds without a hit are left out; they make up all but 19% or so of the library. Calls follow the shape of the dose curve; as a rule, active = well fitted curve in the direction sought with a large enough effect; inconclusive = small, poorly fitted or top-dose-only effect, or another doubt; inactive = no such curve, though single readings can be large; an effect the other way counts as inactive or inconclusive. Unless noted, % is scaled to controls: 0 for no effect and ±100 for the full control effect; potency is read from the fitted curve at half-maximal effect.
SMILES,HT1080NT lethal,TDP1 cell CPT,HT1080 IDH1KD tx,TDP1 cell noCPT,KB-V1 MDR tox,KB-3-1 tox
CCN(CC)S(=O)(=O)c1ccc(N)cc1,-0.3%,5.8%,-0.8%,-2.6%,i,i
COc1ccccc1NC(=O)c1nnn(-c2ccc(F)cc2)c1C,/,-15.6%,/,11.7%,i,i
O=C1[C@H]2[C@@H](c3ccc(F)cc3)N3C(=O)N(c4cccc(Br)c4)C(=O)[C@@]3(Cc3ccccc3)[C@H]2C(=O)N1C1CCCCC1,2.3%,-12.2%,-4.2%,-10.3%,?,?
O=C(Nc1ccc(Cl)cc1Cl)c1ccc2c(=O)n3c(nc2c1)CCC3,2.7%,?,11.8%,16.4µM*,i,i
Cc1cc(C)c(NC(=O)CSCc2c(C)noc2C)c(Cl)c1,-11.2%,-18.5%,2.1%,-24.8%,?,i
CNc1ccc2nnc(C(F)(F)C(F)(F)C(F)(F)F)n2n1,10.1%,8.9%,4.8%,-5.7%,?,i
O=c1oc2ccccc2c(N2CCN(c3ccc(F)cc3)CC2)c1CN1CCCC1,/,?,/,16.4µM*,i,i
CCc1nnc(NC(=O)c2ccc(OCc3c(C)noc3C)c(OC)c2)s1,9.9%,-2.0%,4.0%,-26.7%,i,i
Cc1cccc(/C=N/Nc2ccc3ccccc3n2)c1,-6.3%,-78.2%,-3.3%,29.1µM*,i,i
O=[N+]([O-])c1cc(CN2CCOCC2)c2cccnc2c1O,-10.7%,?,?,?,i,i
COc1ccc2[nH]c3c(c2c1)CCN1C(=O)C(CC(=O)NC/C=C(\C)CCC=C(C)C)C[C@H](C(=O)N2CCOCC2)[C@@]31CCC1CCCC1 (stereo not given in full),2.6%,14.6µM*,12.0%,20.6µM*,i,i
Cc1ccc(C)c(NC(=O)C2CCN(S(=O)(=O)c3ccc4c(c3)NC(=O)CO4)CC2)c1,-18.6%,-4.6%,-12.7%,-15.5%,i,i
O=c1cc(N2CCN(c3ccccc3Cl)CC2)[nH]c(=O)n1Cc1ccc(F)cc1,?,4.61µM*,2.59µM*,1.46µM*,20.6µM*,4.61µM*
COc1ccc(C(=O)NCC(=O)N/N=C/c2cn[nH]c2-c2ccccc2)cc1,-0.4%,8.0%,10.4%,-7.8%,i,i
Cc1cc(C)c(NC(=O)CSc2nc3c(c(=O)n2C)SC(C)C3)c(C)c1 (stereo not given),12.3%,20.6µM*,6.1%,13µM*,i,i
Cc1cc2c(cc1S(=O)(=O)N1CCN(c3ccccc3)CC1)OCCN2C,-3.4%,7.31µM*,-6.6%,-25.7%,i,i
COc1cccc(CNC(=O)c2cnc(N3CCCCC3)c3ccccc23)c1,/,14.6µM*,/,?,i,i
CCN(CC)c1ccc(/C=N/NC(=O)c2cnccn2)cc1,5.17µM*,1.3µM*,3.66µM*,1.64µM*,i,?
CCc1ccccc1Nc1nn2c(=O)c3ccc(C(=O)NCc4cccs4)cc3nc2s1,/,?,/,20.6µM*,/,/
O=C(CCCn1c(=O)[nH]c2ccc(Br)cc2c1=O)N1CCN(c2cccc(Cl)c2)CC1,/,14.6µM*,/,8.2µM*,?,?
Cc1ccc(S(=O)(=O)N(CCC(=O)Nc2ccc(OC(F)(F)F)cc2)c2ccccc2)cc1,-16.2%,-12.4%,-9.4%,-25.7%,i,i
C/C(=N/NC(=O)CNC(=O)C1COc2ccccc2O1)c1ccc([N+](=O)[O-])cc1 (stereo not given),-13.7%,-17.8%,-1.0%,-27.3%,i,i
Cn1c(CC(=O)Nc2ccc(Cl)cc2)nnc1SCC(=O)N1CCOCC1,5.5%,15.2%,9.3%,-17.6%,/,/
COc1cc(-c2noc(-c3cc(C(C)C)[nH]n3)n2)cc(OC)c1OC,/,?,/,20.6µM*,i,i
COC(=O)c1c(-c2cccc(C)c2)csc1NC(=O)C1CCCO1 (stereo not given),-6.0%,?,-4.7%,18.4µM*,?,i
SMILES,HT1080NT lethal,TDP1 cell CPT,HT1080 IDH1KD tx,TDP1 cell noCPT,KB-V1 MDR tox,KB-3-1 tox
O=C(c1[nH]c(C(F)(F)F)nc1-c1ccccc1)N1CCc2c([nH]c3ccccc23)C1,?,5.8µM*,4.61µM*,5.8µM*,i,5.8µM*
Cc1ccccc1CSCC(=O)NCCSc1ccccn1,7.7%,3.8%,15.9%,1.4%,i,i
COc1cccc(C(=O)Nn2c(-c3cccs3)nc3ccccc3c2=O)c1OC,0.0%,-19.5%,-3.4%,?,?,i
CCC(C)(C)C1CCc2[nH]nc(C(=O)NCc3ccc(OC)cc3)c2C1 (stereo not given),-1.9%,23.1µM*,-3.2%,14.6µM*,i,i
COCCN1CCN(c2cc(-c3ccccc3)nc3cc(-c4cccc(F)c4)nn23)CC1,?,8.2µM*,?,9.2µM*,i,i
Cc1ccc(C)c(-n2c(C)cc(/C=N/NC(=O)c3c(C)nc4cc(C)ccn34)c2C)c1,1.1%,?,?,20.6µM*,i,i
O=C(c1ccc(Cl)c(S(=O)(=O)N2CCOCC2)c1)N1CCN(c2ccccc2F)CC1,1.7%,?,7.7%,?,?,i
Fc1ccc(-[n+]2nc(Nc3ccccc3)sc2-c2cccc(Cl)c2Cl)cc1,-8.9%,?,-11.0%,?,i,i
CN(C(=O)c1cccc(NC(=O)Cc2ccc(NC(=O)C3CCCN(C(=O)C4CCCC4)C3)cc2)c1)C1CCCCC1 (stereo not given),1.4%,?,1.6%,16.4µM*,i,i
O=C(NCc1ccc(F)cc1)C(c1ccccc1)N(C(=O)c1csnn1)c1ccccc1 (stereo not given),-18.7%,?,-16.0%,?,?,i
O=C(CC1C[C@H](C(=O)N2CCOCC2)[C@@]2(CCC3CCCC3)c3[nH]c4ccccc4c3CCN2C1=O)NCc1ccco1 (stereo not given in full),1.4%,20.6µM*,2.7%,?,i,i
Cc1cccc(C)c1NC(=O)C1C(c2ccccc2)=Nc2ccccc2N1C(=O)c1cnccn1 (stereo not given),-14.1%,-39.6%,16.6%,?,i,i
